We go through eleven compounds from PubChem BioAssay (NCATS).

In test [1] the target is Cytochrome P450 3A4 (Homo sapiens) (UniProt P08684). Put plainly: qHTS Assay for Inhibitors and Substrates of Cytochrome P450 3A4 (AID 884). Also: nearly all actives have a fitted effect of over 50% in size. Also: potency is read from the fitted curve at half-maximal effect. As to activity change, negative = inhibition: % is scaled to controls: 0 for no effect and ±100 for the full control effect. In outline: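 20 nM human CYP3A4 with 25 uM Luciferin-PPXE (at KM) in 200 mM KPO4, preincubated 10 min with compound; NADPH regeneration started a 60 min RT reaction. Luciferin detected by luminescence, normalized to 57 uM ketoconazole as full inhibition.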
Sequence of Cytochrome P450 3A4 (Homo sapiens) (P08684 whole entry, looked up): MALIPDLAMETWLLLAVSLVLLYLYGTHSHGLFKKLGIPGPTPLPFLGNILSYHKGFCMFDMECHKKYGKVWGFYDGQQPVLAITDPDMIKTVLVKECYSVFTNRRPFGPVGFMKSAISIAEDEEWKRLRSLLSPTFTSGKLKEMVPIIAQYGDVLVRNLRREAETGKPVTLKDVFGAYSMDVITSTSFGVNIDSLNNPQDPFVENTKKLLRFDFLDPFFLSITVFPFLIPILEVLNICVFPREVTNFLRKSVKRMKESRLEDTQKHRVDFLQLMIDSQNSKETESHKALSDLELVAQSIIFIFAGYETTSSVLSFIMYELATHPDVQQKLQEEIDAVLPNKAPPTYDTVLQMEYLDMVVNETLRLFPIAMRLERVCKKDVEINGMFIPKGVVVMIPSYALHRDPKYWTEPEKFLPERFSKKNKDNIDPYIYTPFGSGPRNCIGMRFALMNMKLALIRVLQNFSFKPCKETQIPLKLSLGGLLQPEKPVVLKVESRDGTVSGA
A general note: Quantitative high-throughput screening tests each substance at several concentrations.

Test [2] has the same target. Kind of test: qHTS Assay for Activators of Cytochrome P450 3A4 (AID 885). Also: nearly all actives have a fitted effect of over 65% in size. Also: potency is read from the fitted curve at half-maximal effect. In outline:
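Steps: enzyme/substrate mix dispensed; compound added, 10 min RT; NADPH regeneration solution added, 60 min RT; luciferin detection buffer stops reaction; 20 min later luminescence measured.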

The nature of test [3]: Confirmation and Secondary Assay for Modulators of Hemoglobin Beta Chain Splicing at IVS2 654 locus (AID 910).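 Also: HeLa cells stably carrying EGFP split by mutant beta-globin IVS2-654 intron; per-well total GFP intensity by laser scanning cytometry after 2-day treatment; % of control where 0% means no effect.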 Summed up:
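Readout: per-well total peak green fluorescence (488 nm ex, 500–520 nm em) from objects 5–250 µm, reflecting correct splicing of an EGFP-654 reporter. Compounds were applied for 2 days at 37 °C to overnight-plated HeLa EGFP-654 cells; controls were DMSO and 500 nM IVS2-654 PNA.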

A short description of test [4]: Confirmation and Secondary Assay for Modulators of Hemoglobin Beta Chain Splicing at IVS2 705 locus (AID 930).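 Also: HeLa cells stably expressing the EGFP-705 splicing reporter; GFP fluorescence per well restored by corrected splicing of the IVS2-705 intron in EGFP; % of control where 0% means no effect.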 Summed up:
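Assay measures total GFP intensity per well in HeLa EGFP-705 cells after 2 days with compound; mis-splicing normally truncates EGFP, so fluorescence indicates corrected splicing.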

Test [5] in a line: qHTS Assay for Lipid Storage Modulators (AID 1519; calls by dose curve; as to activity change, negative = inhibition: % is scaled to controls: 0 for no effect and ±100 for the full control effect). The following applies: Drosophila S3 cells, BODIPY lipid droplet/cell ratio, laser cytometry, cells loaded with oleic acid; for activity change, negative = inhibition: at 57.5 µM (top of the series). In outline:
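Cells seeded at 5,000 per well were treated with compounds over a concentration series and loaded with oleic acid (400 uM, as added). Lipid droplet fluorescence (488 nm excitation, 500-530 nm channel) was read by laser-scanning cytometry and normalized to 20 uM Triacsin C.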

Test [6] deals with Ubiquitin carboxyl-terminal hydrolase 1 (Homo sapiens) (UniProt O94782). Put plainly: Inhibitors of USP1/UAF1: Pilot qHTS (AID 504865).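 Also: rhodamine fluorescence freed from ubiquitin-rhodamine substrate followed over time; top concentration of the series differs between compounds; % is scaled to controls: 0 for no effect and ±100 for the full control effect; nearly all actives have a fitted effect of over 35% in size.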 In outline: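 Kinetic fluorescence assay: 1nM USP1/UAF1, 15 min compound preincubation, then 150nM Ub-Rho; 480/540 nm.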
Sequence of Ubiquitin carboxyl-terminal hydrolase 1 (Homo sapiens) (O94782 whole entry, looked up): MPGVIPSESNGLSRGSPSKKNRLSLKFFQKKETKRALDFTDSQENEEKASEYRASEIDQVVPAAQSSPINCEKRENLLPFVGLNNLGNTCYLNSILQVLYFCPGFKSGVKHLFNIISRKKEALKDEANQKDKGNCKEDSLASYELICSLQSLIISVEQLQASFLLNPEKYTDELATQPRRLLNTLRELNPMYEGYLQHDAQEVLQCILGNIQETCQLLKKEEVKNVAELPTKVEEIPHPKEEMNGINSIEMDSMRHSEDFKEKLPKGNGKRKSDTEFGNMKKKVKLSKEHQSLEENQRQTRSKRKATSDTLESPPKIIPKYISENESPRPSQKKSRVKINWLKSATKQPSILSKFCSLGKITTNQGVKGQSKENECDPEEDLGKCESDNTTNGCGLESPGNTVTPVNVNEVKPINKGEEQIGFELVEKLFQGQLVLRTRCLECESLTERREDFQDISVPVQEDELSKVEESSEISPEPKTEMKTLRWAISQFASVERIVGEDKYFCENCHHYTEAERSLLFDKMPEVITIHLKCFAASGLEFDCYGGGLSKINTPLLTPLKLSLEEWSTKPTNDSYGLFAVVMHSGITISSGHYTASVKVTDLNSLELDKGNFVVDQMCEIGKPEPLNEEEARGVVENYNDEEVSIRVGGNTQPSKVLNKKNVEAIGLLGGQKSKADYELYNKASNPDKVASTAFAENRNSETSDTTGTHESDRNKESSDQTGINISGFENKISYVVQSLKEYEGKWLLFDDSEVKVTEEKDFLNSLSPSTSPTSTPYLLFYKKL
The target in test [7] is DNA dC->dU-editing enzyme APOBEC-3G (Homo sapiens) (UniProt Q9HC16). Kind of test: qHTS for inhibitors of Vif-A3G interactions: Validation (AID 588379). Also: 0% is about no effect. In outline:
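HeLa cells stably expressing Vif and A3G-eYFP, 700 cells/well, incubated overnight at 37 deg C, then exposed to compound overnight at 37 deg C. Inhibition of Vif-mediated degradation read as increased yellow fluorescence (Ex 488/Em 500-530) by laser-scanning cytometry.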

In test [8] the target is Luciferin 4-monooxygenase (Photinus pyralis) (UniProt P08659). Kind of test: Biochemical firefly luciferase enzyme assay for NPC (AID 624030).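 Also: purified P. pyralis luciferase at 10 nM with luciferin and ATP substrate; 0% = DMSO and -100% = full luciferase inhibition by PTC124 control; nearly all actives have a fitted effect of over 70% in size.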 In outline:
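Direct inhibition of firefly luciferase enzyme (10 nM final, 50 mM Tris Acetate) assessed by luminescence within 5 minutes. Percent activity scaled between DMSO and PTC124 positive control, with concentration-effect curves classified by fit quality and response.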

Where [9] appears, read: measured here: cell count channel max response.
Where [10] appears, read: measured here: lipid channel max response.

SMILES strings stand for the structures. “And” between values parts separate entries of the source, which are not always exact repeats. Equal entries are not always repeated. Results filed as inconclusive are left out. The source made the active and inactive calls. Unless noted, calls follow the shape of the dose curve; as a rule, active = well fitted curve in the direction sought with a large enough effect; inconclusive = small, poorly fitted or top-dose-only effect, or another doubt; inactive = no such curve, though single readings can be large; an effect the other way counts as inactive or inconclusive.

Sequence of DNA dC->dU-editing enzyme APOBEC-3G (Homo sapiens) (Q9HC16 whole entry, looked up): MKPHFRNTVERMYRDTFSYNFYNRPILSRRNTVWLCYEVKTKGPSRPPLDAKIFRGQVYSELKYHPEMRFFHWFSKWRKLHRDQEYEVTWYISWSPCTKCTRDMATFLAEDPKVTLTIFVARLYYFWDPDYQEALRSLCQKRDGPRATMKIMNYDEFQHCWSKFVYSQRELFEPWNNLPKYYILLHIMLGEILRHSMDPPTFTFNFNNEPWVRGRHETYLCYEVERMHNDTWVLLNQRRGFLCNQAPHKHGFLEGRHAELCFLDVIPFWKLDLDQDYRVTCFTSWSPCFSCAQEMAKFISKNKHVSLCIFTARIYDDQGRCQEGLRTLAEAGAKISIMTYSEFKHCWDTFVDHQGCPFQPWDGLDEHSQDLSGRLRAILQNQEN
Sequence of Luciferin 4-monooxygenase (Photinus pyralis) (P08659 whole entry, looked up): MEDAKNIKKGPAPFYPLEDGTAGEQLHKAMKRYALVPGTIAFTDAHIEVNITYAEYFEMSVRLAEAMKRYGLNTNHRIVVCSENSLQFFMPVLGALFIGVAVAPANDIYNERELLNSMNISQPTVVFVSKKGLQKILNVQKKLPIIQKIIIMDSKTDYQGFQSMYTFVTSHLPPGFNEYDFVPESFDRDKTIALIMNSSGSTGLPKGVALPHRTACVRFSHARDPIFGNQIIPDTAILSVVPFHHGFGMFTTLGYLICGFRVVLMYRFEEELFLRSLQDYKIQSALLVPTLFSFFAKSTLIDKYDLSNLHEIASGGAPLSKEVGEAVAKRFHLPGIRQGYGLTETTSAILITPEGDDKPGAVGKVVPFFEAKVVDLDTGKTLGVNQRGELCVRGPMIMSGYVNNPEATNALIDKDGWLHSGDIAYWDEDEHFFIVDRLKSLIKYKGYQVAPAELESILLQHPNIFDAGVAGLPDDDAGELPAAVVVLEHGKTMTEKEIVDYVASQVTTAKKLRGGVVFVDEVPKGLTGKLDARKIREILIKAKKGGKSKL

For the compound `CC(=O)OC1C[C@@]2(C)C(c3ccoc3)OC(=O)C3O[C@@]32[C@]2(C)C(OC(C)=O)CC3C(C)(C)C(OC(C)=O)CC(OC(C)=O)[C@@]3(C)C12` (stereo partly specified), the Potency in test [1] is 5.01 µM (active). Also, the Potency entry in test [2], in test [3], in test [4] and in test [6] was “inactive” each time. The activity change, negative = inhibition in test [5] is -11.3% (inactive). Further, the figures for the max response in test [5] (setting [9]) and in test [5] (setting [10]) were -1.68% and -11%, respectively.
On to `C=C[C@](C)(O)CCC1C(=C)CCC2[C@@](C)(CO)CCC[C@@]12C` (stereo partly specified), for which the Potency in test [1] was 2.51 µM (active). Further, the Potency result in test [2], in test [3], in test [4] and in test [6] was “inactive” each time. In test [5], the activity change, negative = inhibition is 2.53% (inactive). The max response in test [5] (setting [9]) was -1.43%; in test [5] (setting [10]) it was 3.55%.
Regarding `CC[C@H](C)[C@H](NC(=O)OCC1c2ccccc2-c2ccccc21)C(=O)O`, the Potency in test [1] is 31.6 µM (active). For the same compound, the Potency entry in test [2] and in test [6] was “inactive” in each case. Besides, the activity change, negative = inhibition in test [5] was -4.14% (inactive). The max response is 1.47% in test [5] (setting [9]) and -2.84% in test [5] (setting [10]). Besides, the compound was called inactive in test [7].
Take `COC(=O)CC1C(C)(C)C(OC(C)=O)C2CC3C4CC(=O)OC(c5ccoc5)[C@]4(C)CCC3[C@@]1(C)C2=O` (stereo partly specified): the Potency in test [1] is 0.631 µM (active). Also, the Potency result in test [2], in test [3], in test [4] and in test [6] was “inactive” in each case. In test [5], the activity change, negative = inhibition was -20.8% (inactive). Also, the figures for the max response in test [5] (setting [9]) and in test [5] (setting [10]) were 1.85% and -17.5%, respectively.
`COc1ccc(C2CC(=O)c3c(O)cc(O)cc3O2)cc1O` (stereo unspecified): the Potency in test [1] is 15.8 µM (active). Further, the Potency entry in test [2], in test [3], in test [4] and in test [6] was “inactive” throughout. The activity change, negative = inhibition in test [5] is 3.83% (inactive). The max response in test [5] (setting [9]) came to 3.05%; in test [5] (setting [10]) it was 6.13%.
`O=c1cc(-c2ccccc2)oc2cccc(O)c12`: the Potency result in test [2], in test [4] and in test [6] was “inactive” each time. The activity change, negative = inhibition in test [5] is 19.1% (inactive). Moreover, the max response in test [5] (setting [9]) amounted to 2.34%; in test [5] (setting [10]), 21.9%. The compound was called inactive in test [7].
Consider `C/C=C(/C)C(=O)OC1Cc2c(ccc3ccc(=O)oc23)OC1(C)C` (stereo unspecified), for which the Potency entry in test [1], in test [3], in test [4] and in test [6] was “inactive” in each case. The Potency in test [2] is 15.8 µM (active). Further, in test [5], the activity change, negative = inhibition is 2.21% (inactive). The max response worked out at 9.88% in test [5] (setting [9]) and 14.5% in test [5] (setting [10]).
On to `COc1ccc2c(c1)OCC(Cc1ccc(OC)c(OC)c1)C2O` (stereo unspecified), for which, in test [1], the Potency was 7.94 µM (active) and 12.6 µM (active). Moreover, the Potency result in test [2], in test [3], in test [4] and in test [6] was “inactive” in each case. Besides, in test [5], the activity change, negative = inhibition was 6.38% (inactive). Moreover, the max response was 8.42% in test [5] (setting [9]) and 15.9% in test [5] (setting [10]).
For the compound `CCOC(=O)c1c(C)cc(O)cc1O`, the Potency in test [1] was 25.1 µM (active). Besides, the Potency result in test [2], in test [3], in test [4] and in test [6] was “inactive” in each case. For the same compound, the activity change, negative = inhibition in test [5] is 13% (inactive). Also, the max response in test [5] (setting [9]) is -2.16%; in test [5] (setting [10]) it was 14.3%.
For `NCC1O[C@@H](O[C@@H]2C(O)[C@H](O[C@H]3OC(CO)C(O)C(N)C3O)[C@@H](N)C[C@H]2N)C(N)C(O)C1O` (stereo partly specified), the Potency entry in test [1], in test [3], in test [4], in test [6] and in test [8] was “inactive” throughout. The activity change, negative = inhibition in test [5] was 5.31% (inactive). Moreover, the max response in test [5] (setting [9]) came to 20.8%; in test [5] (setting [10]), 32.5%.
In the case of `COC1C[C@@H](O[C@@H]2C(C)C(=O)OC(C)C(C)C(O)C(C)C(=O)[C@@]3(CO3)CC(C)C(OC3OC(C)CC(N(C)C)C3O)C2C)OC(C)[C@@H]1O` (stereo partly specified), the Potency in test [1] was 6.31 µM (active). In addition, the Potency entry in test [2], in test [3], in test [4] and in test [6] was “inactive” each time. Moreover, in test [5], the activity change, negative = inhibition was 4.89% (inactive). The results for the max response in test [5] (setting [9]) and in test [5] (setting [10]) were 4.4% and 11%, respectively.
